Source: PubChem BioAssay (EPA / NIEHS)
Inconclusive results are not listed. Calls of active or inactive are those of the source. Rule for the calls, unless noted: active = hit-call score of the fitted dose curve at least 0.9, where 1 is the maximum; inactive = score below 0.9.

Key:
[1] = ATG_Ets_CIS: Attagene CIS-FACTORIAL HepG2 Assay for human Erythroblast Transformation Specific (ETS) (AID 2282941); conditions: HepG2 ETS cis-reporter transcription, actives raise or lower the signal
Method in brief: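 Cis-regulated reporter mRNA induction in HepG2 (transient transfection), 24 h exposure, RT-PCR plus capillary electrophoresis detection; DMSO serves as negative control and baseline.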

[2] = ATG_M_06_CIS: Attagene CIS-FACTORIAL HepG2 Assay for M06 Transcription Factor (Internal Marker) (AID 2282950); conditions: HepG2 Attagene CIS-FACTORIAL M06 internal marker reporter; actives raise or lower the signal
Method in brief: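 Steps: transfect HepG2 with multiplexed cis-element reporter constructs; dose chemical 24 h; extract RNA with DNase treatment; reverse-transcribe, PCR-amplify, 6-FAM label, HpaI digest; separate fragments by capillary electrophoresis. Activity fitted both directions versus DMSO.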

[3] = biological target: Hepatocyte nuclear factor 6 (Homo sapiens) (UniProt Q9UBC0); assay: ATG_HNF6_CIS: Attagene CIS-FACTORIAL HepG2 Assay for human Hepatocyte Nuclear Factor 6 (HNF6) (AID 2282952); conditions: HepG2 Attagene cis-factorial HNF6 reporter transcription; actives raise or lower the signal
Method in brief: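 Twenty-four-hour chemical treatment of reporter-transfected HepG2 cells precedes RNA isolation, DNase-treated reverse transcription and PCR of reporter sequences. Labelled fragments are sized by capillary electrophoresis and fitted bidirectionally versus DMSO.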

[4] = biological target: Heat shock factor protein 1 (Homo sapiens) (UniProt Q00613); assay: ATG_HSE_CIS: Attagene CIS-FACTORIAL HepG2 Assay for human Heat Shock Transcription Factor 1 (HSE) (AID 2282953); conditions: HepG2 HSE cis-reporter, Attagene RNA transcription; actives raise or lower the signal
Method in brief: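 Cells were transfected with cis-element-driven reporter constructs, dosed for 24 h, then total RNA was reverse-transcribed and reporter cDNA amplified, FAM-labelled and digested with HpaI. Fragments were resolved by capillary electrophoresis; gain or loss was fitted against DMSO.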

[5] = ATG_Sox_CIS: Attagene CIS-FACTORIAL HepG2 Assay for human SRY-box transcription factor (SOX) (AID 2282960); conditions: HepG2 Attagene cis-factorial SOX reporter, mRNA; actives raise or lower the signal
Method in brief: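 HepG2 cells transiently transfected with cis-element-driven multiple reporter transcription units, dosed 24 h; reporter mRNA measured by RT-PCR, FAM labelling, HpaI digestion and capillary electrophoresis. Bidirectional fit versus DMSO baseline.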

[6] = ATG_TA_CIS: Attagene CIS-FACTORIAL HepG2 Assay for human TA Basal Promoter (AID 2282964); conditions: HepG2 Attagene CIS-factorial TA basal promoter reporter; actives raise or lower the signal
Method in brief: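 Steps: transfect HepG2 with MRTUs; dose 24 h; isolate RNA, DNase-treat, reverse-transcribe; PCR and FAM-label reporter cDNA; digest with HpaI 2h at 37 C; run capillary electrophoresis. Activity fitted both directions against DMSO.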

[7] = ATG_TCF_b_cat_CIS: Attagene CIS-FACTORIAL HepG2 Assay for human T-Cell-Factor with beta-catenin (TCF/b-cat) (AID 2282965); conditions: HepG2 TCF/beta-catenin cis-reporter transcription, actives raise or lower the signal
Method in brief: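 In this cis-format system, transfected HepG2 cells report endogenous transcription factor activity. Readout after 24 h exposure is reporter transcript abundance from RT-PCR and capillary electrophoresis, analysed for gain or loss of signal versus DMSO.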

[8] = ATG_TGFb_CIS: Attagene CIS-FACTORIAL HepG2 Assay for human Transforming Growth Factor (TGF) (AID 2282967); conditions: HepG2 Attagene CIS TGFb reporter, mRNA transcription; actives raise or lower the signal
Method in brief: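 Cells were dosed for 24 hours, after which total RNA was reverse-transcribed and reporter sequences amplified, labeled and sized by capillary electrophoresis. Activity was fitted in both directions against DMSO.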

[9] = biological target: X-box-binding protein 1 (Homo sapiens) (UniProt P17861); assay: ATG_Xbp1_CIS: Attagene CIS-FACTORIAL HepG2 Assay for human X-box Binding Protein 1 (XBP1) (AID 2282972); conditions: HepG2 XBP1 cis-element reporter, Attagene multiplex; actives raise or lower the signal
Method in brief: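 Multiplexed cis-reporter readout in transfected HepG2 liver cells. Exposure lasted 24 hours. Activity in either direction was fitted against DMSO as negative control and baseline.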

[10] = biological target: Transcriptional activator Myb (Homo sapiens) (UniProt P10242); assay: ATG_Myb_CIS: Attagene CIS-FACTORIAL HepG2 Assay for human Myeloblastosis (Myb) Proto-Oncogene Transcription Factor (AID 2282986); conditions: HepG2 Attagene CIS-FACTORIAL Myb reporter transcription; actives raise or lower the signal
Method in brief: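 HepG2 cells were transiently transfected with cis-regulated multiple reporter transcription units reflecting endogenous Myb activity, then exposed to compound for 24 hours. Reporter mRNA was measured by RT-PCR with capillary electrophoresis; bidirectional fitting versus DMSO baseline.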

[11] = biological target: Nuclear respiratory factor 1 (Homo sapiens) (UniProt Q16656); assay: ATG_NRF1_CIS: Attagene CIS-FACTORIAL HepG2 Assay for human Nuclear Respiratory Factor 1 (NRF1) Orphan Gene (AID 2282987); conditions: HepG2 NRF1 cis-element reporter, Attagene multiplex; actives raise or lower the signal
Method in brief: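 HepG2 cells transiently transfected with multiple reporter transcription units under cis-regulatory promoter control, so endogenous transcription-factor activity is read. After 24 h compound exposure, reporter mRNA quantified by RT-PCR, fluorescent labelling, HpaI digestion and capillary electrophoresis; bidirectional fitting versus DMSO.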

[12] = biological target: Myc proto-oncogene protein (Homo sapiens) (UniProt P01106); assay: ATG_Myc_CIS: Attagene CIS-FACTORIAL HepG2 Assay for human Myelocytomatosis (Myc) Proto-Oncogene Transcription Factor (AID 2282990); conditions: HepG2, Attagene cis-reporter transcription factor activity; actives raise or lower the signal
Method in brief: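 DMSO-normalised, bidirectionally fitted reporter mRNA signal. HepG2 cells transfected with cis reporter constructs, treated 24 h; transcripts detected by RT-PCR, 6-FAM primer extension and CE.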

[13] = ATG_NRF2_ARE_CIS: Attagene CIS-FACTORIAL HepG2 Assay for human Nuclear Factor Erythroid 2 Related Factor 2 (NFR2) response to Antioxidant Response Elements (ARE) (AID 2282992); conditions: HepG2 Attagene ARE/NRF2 reporter, transcription factor activity; actives raise or lower the signal
Method in brief: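 Endogenous transcription factor activity in human liver HepG2 cells is tracked via a cis-element-driven reporter within a multiplexed set. mRNA induction is read by RT-PCR and capillary electrophoresis after 24 h, with DMSO as baseline.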

[14] = ATG_Oct_MLP_CIS: Attagene CIS-FACTORIAL HepG2 Assay for human Octamer-Binding Transcription Factor (Oct) (AID 2282993); conditions: HepG2 Attagene cis-factorial Oct reporter, mRNA; actives raise or lower the signal
Method in brief: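 Multiplexed cis-reporter assay in human liver HepG2 cells, 24 h incubation. Reporter RNA amplified and labelled, then resolved by capillary electrophoresis; DMSO serves as negative control and baseline.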

[15] = biological target: Cellular tumor antigen p53 (Homo sapiens) (UniProt P04637); assay: ATG_p53_CIS: Attagene CIS-FACTORIAL HepG2 Assay for human p53 Transcription Factor (AID 2282994); conditions: HepG2 p53 cis-element reporter, Attagene mRNA; actives raise or lower the signal
Method in brief: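 Steps: transfect HepG2 with multiplexed cis reporter constructs; dose chemicals 24 h; extract RNA, reverse-transcribe, PCR-amplify reporter sequences; FAM-label, HpaI-digest, resolve fragments by CE. Activity fitted both directions relative to DMSO.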

[16] = biological target: Nuclear receptor subfamily 1 group I member 2 (Homo sapiens) (UniProt O75469); assay: ATG_PXR_TRANS: Attagene TRANS-FACTORIAL HepG2 Assay for human Pregnane X Receptor (PXR) (AID 2283008; active = hit-call score of the fitted dose curve at least 0.9, where 1 is the maximum)
Method in brief: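 HepG2 transfected (FuGene 6) with GAL4-UAS reporter units + PXR-Gal4 chimera; dosed 24 h. Total RNA → oligo(dT) RT → PCR → 6-FAM primer extension → HpaI cut → CE. Gain-of-signal vs DMSO.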

[17] = ATG_XTT_Cytotoxicity: Cytotoxicity Assessment in the Attagene TRANS-FACTORIAL HepG2 Assay (AID 2283584; active = hit-call score of the fitted dose curve at least 0.9, where 1 is the maximum)
Method in brief: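 24 h chemical exposure of reporter-transfected HepG2; XTT signal loss vs DMSO indicates cytotoxicity.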

[18] = ATG_DR4_LXR_CIS: Attagene CIS-FACTORIAL HepG2 Assay for human Liver X Receptor (LXR), DR4 submotif (AID 2282929); conditions: HepG2 Attagene DR4 cis-reporter, mRNA transcription; actives raise or lower the signal
Method in brief: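 HepG2 cells transiently transfected with cis-promoter-driven multiplexed reporter units (DR4 element) were dosed for 24 h. Reporter mRNA was quantified by RT-PCR, fluorescent primer extension, HpaI digestion and capillary electrophoresis; bidirectional fitting versus DMSO baseline.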

[19] = biological target: Hypoxia-inducible factor 1-alpha (Homo sapiens) (UniProt Q16665); assay: ATG_HIF1a_CIS: Attagene CIS-FACTORIAL HepG2 Assay for human Hypoxia Inducible Factor 1 (HIF1A) (AID 2282951); conditions: HepG2 Attagene cis-factorial HIF1a reporter transcription; actives raise or lower the signal
Method in brief: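 HepG2 cells transiently transfected with multiplexed cis-promoter reporter units; reporter mRNA read 24 h after dosing by RT-PCR, 6-FAM primer-extension labelling, HpaI digestion and capillary electrophoresis. Bidirectional fit versus DMSO baseline.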

[20] = ATG_TAL_CIS: Attagene CIS-FACTORIAL HepG2 Assay for human TAL Basal Promoter (AID 2282966); conditions: HepG2 Attagene cis-factorial TAL promoter reporter; actives raise or lower the signal;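 note: background control endpoint measuring basal TAL promoter reporter mRNA not a specific factor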
Method in brief: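 Human hepatoma HepG2 cells, transfected with promoter-regulated reporter units, were treated 24 h. Reporter transcript levels, measured through RT-PCR and capillary electrophoresis, were fitted for gain or loss relative to DMSO.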

Measured: outcome

Sequence of Heat shock factor protein 1 (Homo sapiens) (Q00613 whole entry, looked up, the tested form may be a part): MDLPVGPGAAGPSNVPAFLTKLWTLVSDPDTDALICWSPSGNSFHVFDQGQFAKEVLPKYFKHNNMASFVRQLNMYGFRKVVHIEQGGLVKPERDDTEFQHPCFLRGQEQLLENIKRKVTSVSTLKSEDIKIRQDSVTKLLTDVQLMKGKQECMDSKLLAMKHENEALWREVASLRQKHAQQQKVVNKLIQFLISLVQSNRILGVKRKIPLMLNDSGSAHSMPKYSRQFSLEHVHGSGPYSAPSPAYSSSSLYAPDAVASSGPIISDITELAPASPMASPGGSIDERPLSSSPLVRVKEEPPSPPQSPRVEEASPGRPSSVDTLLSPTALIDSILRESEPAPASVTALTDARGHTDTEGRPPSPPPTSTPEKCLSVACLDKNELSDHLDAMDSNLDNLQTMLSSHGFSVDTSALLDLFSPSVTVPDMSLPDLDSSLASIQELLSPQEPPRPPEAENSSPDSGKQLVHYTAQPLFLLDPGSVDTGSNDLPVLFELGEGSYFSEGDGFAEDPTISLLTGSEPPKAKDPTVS
Sequence of Nuclear respiratory factor 1 (Homo sapiens) (Q16656 whole entry, looked up): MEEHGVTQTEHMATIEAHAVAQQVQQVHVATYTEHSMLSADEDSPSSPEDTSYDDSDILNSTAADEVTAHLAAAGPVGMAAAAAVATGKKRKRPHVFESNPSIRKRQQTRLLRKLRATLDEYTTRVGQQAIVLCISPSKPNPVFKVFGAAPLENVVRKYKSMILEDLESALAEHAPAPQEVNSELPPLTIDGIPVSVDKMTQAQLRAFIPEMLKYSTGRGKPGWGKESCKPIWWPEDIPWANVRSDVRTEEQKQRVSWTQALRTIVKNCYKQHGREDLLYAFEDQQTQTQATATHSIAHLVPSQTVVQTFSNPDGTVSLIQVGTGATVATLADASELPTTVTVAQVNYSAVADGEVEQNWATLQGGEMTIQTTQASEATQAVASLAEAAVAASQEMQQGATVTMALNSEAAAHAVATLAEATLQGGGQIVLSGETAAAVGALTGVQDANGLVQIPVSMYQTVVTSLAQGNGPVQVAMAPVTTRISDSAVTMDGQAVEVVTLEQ
Sequence of Hypoxia-inducible factor 1-alpha (Homo sapiens) (Q16665 whole entry, looked up): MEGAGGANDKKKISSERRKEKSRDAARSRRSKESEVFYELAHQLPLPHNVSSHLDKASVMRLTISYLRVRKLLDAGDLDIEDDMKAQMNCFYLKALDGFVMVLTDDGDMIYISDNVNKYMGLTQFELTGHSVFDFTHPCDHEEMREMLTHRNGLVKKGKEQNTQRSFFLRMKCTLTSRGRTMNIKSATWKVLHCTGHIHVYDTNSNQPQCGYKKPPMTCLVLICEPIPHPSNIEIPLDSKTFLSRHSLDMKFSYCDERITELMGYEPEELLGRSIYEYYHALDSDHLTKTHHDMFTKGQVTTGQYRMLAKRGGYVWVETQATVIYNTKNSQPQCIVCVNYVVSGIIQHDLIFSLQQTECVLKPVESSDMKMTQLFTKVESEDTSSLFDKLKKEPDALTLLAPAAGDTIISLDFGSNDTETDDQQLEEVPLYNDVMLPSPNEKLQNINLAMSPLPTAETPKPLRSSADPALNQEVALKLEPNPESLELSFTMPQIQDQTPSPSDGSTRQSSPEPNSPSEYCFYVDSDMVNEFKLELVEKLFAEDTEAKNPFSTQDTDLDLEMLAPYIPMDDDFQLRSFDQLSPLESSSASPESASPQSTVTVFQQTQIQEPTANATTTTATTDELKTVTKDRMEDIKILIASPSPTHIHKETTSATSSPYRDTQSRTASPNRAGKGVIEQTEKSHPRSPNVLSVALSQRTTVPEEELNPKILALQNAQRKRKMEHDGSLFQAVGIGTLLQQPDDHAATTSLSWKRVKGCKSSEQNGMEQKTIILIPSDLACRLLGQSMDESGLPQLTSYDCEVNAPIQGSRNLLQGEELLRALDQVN
Sequence of X-box-binding protein 1 (Homo sapiens) (P17861 whole entry, looked up): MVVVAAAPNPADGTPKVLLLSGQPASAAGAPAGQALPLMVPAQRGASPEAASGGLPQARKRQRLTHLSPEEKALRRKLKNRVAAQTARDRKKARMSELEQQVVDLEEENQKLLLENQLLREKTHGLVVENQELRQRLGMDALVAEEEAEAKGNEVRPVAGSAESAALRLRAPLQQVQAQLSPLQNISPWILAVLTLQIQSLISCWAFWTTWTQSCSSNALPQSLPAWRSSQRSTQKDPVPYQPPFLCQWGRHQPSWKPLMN
Sequence of Myc proto-oncogene protein (Homo sapiens) (P01106 whole entry, looked up): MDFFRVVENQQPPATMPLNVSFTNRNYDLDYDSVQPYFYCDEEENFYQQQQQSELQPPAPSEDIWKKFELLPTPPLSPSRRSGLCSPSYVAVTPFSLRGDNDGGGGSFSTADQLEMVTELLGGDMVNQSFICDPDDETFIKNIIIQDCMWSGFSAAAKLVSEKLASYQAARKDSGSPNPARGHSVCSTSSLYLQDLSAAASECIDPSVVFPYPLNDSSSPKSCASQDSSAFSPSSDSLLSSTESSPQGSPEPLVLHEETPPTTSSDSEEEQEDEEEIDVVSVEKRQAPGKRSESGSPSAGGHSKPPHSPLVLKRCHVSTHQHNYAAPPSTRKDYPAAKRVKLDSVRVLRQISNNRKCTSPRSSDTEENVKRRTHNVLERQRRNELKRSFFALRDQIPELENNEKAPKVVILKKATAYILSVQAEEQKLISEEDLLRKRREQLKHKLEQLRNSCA
Sequence of Nuclear receptor subfamily 1 group I member 2 (Homo sapiens) (O75469 whole entry, looked up, the tested form may be a part): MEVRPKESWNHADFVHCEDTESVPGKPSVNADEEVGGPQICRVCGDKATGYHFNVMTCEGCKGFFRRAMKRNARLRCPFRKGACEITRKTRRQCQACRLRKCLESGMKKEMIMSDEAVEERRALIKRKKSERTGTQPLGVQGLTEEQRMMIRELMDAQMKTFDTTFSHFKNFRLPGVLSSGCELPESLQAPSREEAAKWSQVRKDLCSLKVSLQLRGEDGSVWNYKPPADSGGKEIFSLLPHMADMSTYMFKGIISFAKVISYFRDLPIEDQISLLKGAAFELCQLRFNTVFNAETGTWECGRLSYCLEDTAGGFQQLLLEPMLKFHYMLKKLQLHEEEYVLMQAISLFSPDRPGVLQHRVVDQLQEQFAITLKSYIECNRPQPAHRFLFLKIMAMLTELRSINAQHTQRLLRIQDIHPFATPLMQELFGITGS
Sequence of Transcriptional activator Myb (Homo sapiens) (P10242 whole entry, looked up): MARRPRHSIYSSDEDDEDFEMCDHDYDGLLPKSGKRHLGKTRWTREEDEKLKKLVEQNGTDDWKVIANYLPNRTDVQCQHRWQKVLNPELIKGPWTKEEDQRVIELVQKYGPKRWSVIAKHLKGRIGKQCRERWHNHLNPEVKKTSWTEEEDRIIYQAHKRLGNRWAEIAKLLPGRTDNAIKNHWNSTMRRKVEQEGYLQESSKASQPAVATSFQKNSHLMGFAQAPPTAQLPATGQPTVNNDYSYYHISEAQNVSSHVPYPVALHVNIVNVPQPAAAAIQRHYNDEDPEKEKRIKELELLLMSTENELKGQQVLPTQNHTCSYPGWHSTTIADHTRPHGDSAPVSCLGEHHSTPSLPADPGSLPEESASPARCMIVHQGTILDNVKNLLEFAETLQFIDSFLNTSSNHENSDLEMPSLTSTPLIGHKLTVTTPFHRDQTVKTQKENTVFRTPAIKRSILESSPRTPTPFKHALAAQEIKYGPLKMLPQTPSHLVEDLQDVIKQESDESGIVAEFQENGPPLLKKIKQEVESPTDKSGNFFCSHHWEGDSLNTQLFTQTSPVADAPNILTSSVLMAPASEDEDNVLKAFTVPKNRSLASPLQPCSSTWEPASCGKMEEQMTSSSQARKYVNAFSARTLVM
Sequence of Cellular tumor antigen p53 (Homo sapiens) (P04637 whole entry, looked up, the tested form may be a part): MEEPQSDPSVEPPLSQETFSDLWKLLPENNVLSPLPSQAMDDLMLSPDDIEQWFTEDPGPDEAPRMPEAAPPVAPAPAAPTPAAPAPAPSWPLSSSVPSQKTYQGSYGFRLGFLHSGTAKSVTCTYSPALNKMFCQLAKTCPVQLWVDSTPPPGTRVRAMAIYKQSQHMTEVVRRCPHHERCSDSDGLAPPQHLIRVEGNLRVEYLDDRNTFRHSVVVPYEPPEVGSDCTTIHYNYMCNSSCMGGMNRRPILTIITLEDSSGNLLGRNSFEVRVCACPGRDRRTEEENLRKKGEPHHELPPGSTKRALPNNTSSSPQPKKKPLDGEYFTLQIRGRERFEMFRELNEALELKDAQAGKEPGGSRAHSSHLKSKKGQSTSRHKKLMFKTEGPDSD
Sequence of Hepatocyte nuclear factor 6 (Homo sapiens) (Q9UBC0 whole entry, looked up, the tested form may be a part): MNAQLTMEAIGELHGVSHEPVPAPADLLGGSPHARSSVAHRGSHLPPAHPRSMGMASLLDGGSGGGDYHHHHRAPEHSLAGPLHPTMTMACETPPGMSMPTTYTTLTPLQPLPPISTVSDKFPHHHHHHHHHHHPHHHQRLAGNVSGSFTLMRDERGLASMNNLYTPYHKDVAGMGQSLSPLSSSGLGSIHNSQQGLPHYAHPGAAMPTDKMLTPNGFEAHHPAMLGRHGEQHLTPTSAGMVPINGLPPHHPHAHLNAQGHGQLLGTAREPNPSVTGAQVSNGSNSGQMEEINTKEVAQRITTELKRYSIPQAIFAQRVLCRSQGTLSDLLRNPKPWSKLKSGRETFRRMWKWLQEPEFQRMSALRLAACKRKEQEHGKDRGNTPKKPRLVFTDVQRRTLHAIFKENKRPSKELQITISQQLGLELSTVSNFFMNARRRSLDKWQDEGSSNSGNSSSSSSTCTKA

NC(N)=Nc1nc(CSCCC(N)=NS(N)(=O)=O)cs1
not listed: [18] | [19] | [20]
inactive: all other assays above

O=C(O)/C=C/C(=O)O
not listed: [1] | [16]
inactive: all other assays above

C=CN1CCCCCC1=O
inactive: all assays above

c1ccc(CNc2ncnc3nc[nH]c23)cc1
not listed: [2] | [18] | [19]
inactive: all other assays above

CC1(C)S[C@@H]2[C@H](NC(=O)[C@H](N)c3ccccc3)C(=O)N2[C@H]1C(=O)O
not listed: [1] | [18] | [19]
inactive: all other assays above

N#CCN(CC#N)CCN(CC#N)CC#N
not listed: [1] | [2] | [20]
inactive: all other assays above

C/C=C(\C)C(=O)OCC/C=C\CC
not listed: [1] | [5] | [17] | [18] | [20]
inactive: all other assays above
